Source: PubChem BioAssay (National Center for Advancing Translational Sciences (NCATS))
Only a selection was taken, and hits are over-represented in it overall.
Methyltransferases: Primary Screen for Target Class Profiling of Small Molecule Inhibitors of Methyltransferases; 3.9% of 25,000 active; calls only at 40 µM; purified enzyme, MTase-Glo SAH luminescence; stronger effect = lower value; call rule not given here
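Each enzyme was reacted with SAM and its substrate, with compounds tested once at 40 uM; SAH formed was read by MTase-Glo luminescence.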
MTase-Glo counter: detection enzyme interference, methyltransferase counter-screen. shares compounds with Methyltransferases. MTase-Glo coupled enzymes, SAH conversion luminescence, no MTase. Potency, µM (series often up to 57.3 µM), inactives show at the highest dose activity change, negative = inhibition, hits mostly inhibitors. 6% of 180 active. AID 1745851; active = well fitted inhibition curve with a large enough effect; also: potency is read from the fitted curve at half-maximal effect
Numbers without * were called inactive; i = inactive; + = active, no number; [ ] = another dose, or the depositor's remark. % is scaled to controls: 0 for no effect and ±100 for the full control effect.

SMILES | Methyltransferases | others
CC1(C(=O)NC2CCCCCCC2)Cn2c(ccc2-c2ccccc2)C(=O)N1CCc1cccs1 (stereo not drawn) | i
COc1ccccc1CNC(=O)C1(C)Cn2c(cc3ccccc32)C(=O)N1Cc1cccc(Br)c1 (stereo not drawn) | i
COC(=O)Nc1nc2ccc(C(=O)c3cccs3)cc2[nH]1 | i
Cc1nc(C)c(-c2ccc(C3CCC(CC(=O)O)CC3)cc2)nc1C(N)=O (stereo not drawn) | i
COc1ccccc1CC(=O)N1CCCc2ncc(C(=O)Nc3cccc(Cl)c3)cc21 | + | MTase-Glo counter=4%[85.7 µM]
COc1cccc(-c2ccc(C(=O)N3CCC(NC(=O)c4ccc(C(F)(F)F)cc4)CC3)cc2)c1 | i
CC1=C[C@H](O)[C@H]2C(C)(C)CCC[C@]2(C)[C@@]1(O)CO | i
CC(C)Cn1c(=O)c2ccc(C(=O)NC(C)C)cc2n2c(=O)n(CC(=O)Nc3cccc(Cl)c3)nc12 | i
OC1(Cn2ccnc2)CCN(Cc2ccccc2Cn2cccn2)CC1 | + | MTase-Glo counter=-1%
COCCCNC(=O)c1cnc2n[nH]c(-c3ccccc3)c2n1 | + | MTase-Glo counter=-3%[85.7 µM]
C=CCNC(=O)c1ccc2c(=O)[nH]c3c(C(=O)NC(C)C)sc(=S)n3c2c1 | i
Cc1ccccc1N1C(=O)c2cc3sccc3n2CC1(C)C(=O)NC1CCCCC1 (stereo not drawn) | i
COc1ncccc1-c1cc2c(ccn2CC2CCN([S+](C)(=O)[O-])CC2)c(N2CCOCC2)n1 | + | MTase-Glo counter=-1%
CC(=O)N1CCC(C(=O)N2CCCC(c3nc4ncccc4[nH]3)C2)CC1 (stereo not drawn) | i
CC1(C(=O)NC2CCCCCC2)Cn2nc(C3CC3)cc2C(=O)N1Cc1ccccc1Cl (stereo not drawn) | i
CC[C@H]1OC(=O)[C@H](C)[C@@H](O[C@H]2C[C@@](C)(OC)[C@@H](O)[C@H](C)O2)[C@H](C)[C@@H](O[C@@H]2O[C@H](C)C[C@H](N(C)C)[C@H]2O)[C@@](C)(O)C[C@@H](C)[C@@H]2N[C@@H](COCCOC)OC([C@H]2C)[C@]1(C)O | i
Cc1cc(C(=O)Nc2cccc(C(=O)Nc3cccc(C(F)(F)F)c3)c2)on1 | i
Cc1coc2c1C(=O)C(=O)c1c-2ccc2c(C)cccc12 | i
COCCCNC(=O)CCc1nnc2n(Cc3ccccc3)c(=O)c3ccccc3n12 | i
c1ccc(CNc2cc(-c3cc(N4CCCCC4)ncn3)c3cc[nH]c3n2)nc1 | + | MTase-Glo counter=-9%
CN(C)CCNC(=O)c1ccnc(-c2nnc3ccc(N(C)c4ccccc4)nn23)c1 | + | MTase-Glo counter=-7%[85.7 µM]
CC1(C(=O)NCc2ccccc2)Cn2nc(-c3ccccc3)cc2C(=O)N1C1CC1 (stereo not drawn) | i
O=C(O[C@H]1[C@H](Oc2ccc(O)cc2CO)O[C@H](CO)[C@@H](O)[C@@H]1O)c1ccccc1 | i
Cc1cccc(Cn2nc3n(C)c(=O)c4ccc(C(=O)NC5CCCC5)cc4n3c2=O)c1 | i
CCCn1c(=O)c2ccccc2n2c(=O)n(CC(=O)Nc3cc(OC)cc(OC)c3)nc12 | i
SMILES | Methyltransferases | others
CC(C)CCn1c(=O)c2ccc(C(=O)NCC(C)C)cc2n2c(=O)n(Cc3ccc(F)cc3Cl)nc12 | i
O=C(Nc1ccc2c(N3CCCCC3)ncnc2c1)c1ccccc1C(F)(F)F | + | MTase-Glo counter=1.7µM*
CCC(=O)Nc1cccc(Oc2nc(Nc3ccc(N4CCN(C)CC4)cc3OC)ncc2Cl)c1 | i
CCc1ccccc1NC(=O)CSc1nnc2n(CC(C)C)c(=O)c3ccccc3n12 | i
Cc1ccc(CN2CCC3(CC2)CC(c2ccccc2)C(=O)N3C)cc1F (stereo not drawn) | i
COCCN1CCCC(c2[nH]ccc2C(=O)NCCc2nc3ccccc3[nH]2)C1 (stereo not drawn) | i
COc1cccc(N2CCN(C(=O)CCC[C@@H]3[C@H]4CCCN5CCC[C@@H](CN3C)[C@@H]45)CC2)c1 | i
COC(=O)c1cc2n(n1)CC(C)(C(=O)NC1CCCCC1)N(Cc1ccc(Cl)cc1)C2=O (stereo not drawn) | i
Nc1ncnc2c1ncn2[C@@H]1O[C@H](COP(=O)(O)CP(=O)(O)OP(=O)(O)O)[C@@H](O)[C@H]1O | i
CN1C(=O)c2cc3ccccc3n2CC1(C)C(=O)NCC(=O)NCCc1ccc(Cl)cc1 (stereo not drawn) | i
O=C(COC(=O)C(Cc1c[nH]c2ccccc12)NC(=O)c1ccc(Cl)cc1)c1ccc(Br)cc1 (stereo not drawn) | i
O=C(c1cccc([N+](=O)[O-])c1)N1CCc2c(c3ccccc3n2CC2CC2)C1 | i
O=C(NCc1ccc2c(c1)OCO2)c1ccc2c(=O)[nH]c3c(C(=O)NCC4CCCO4)sc(=S)n3c2c1 (stereo not drawn) | i
COc1ccc(-c2ccc3ncc(Nc4ccncc4)n3n2)cn1 | i
CCCc1nc2c3ccccc3n(CC(=O)N3CCN(c4ccc(F)cc4)CC3)c(=O)n2n1 | i
CCOC(=O)c1cc2n(n1)CC(C)(C(=O)NCCCOC)N(c1ccc3c(c1)OCO3)C2=O (stereo not drawn) | i
CC1CCCCN1CCCNC(=O)c1cc2c(s1)CN(C1CCCC1)C2 (stereo not drawn) | + | MTase-Glo counter=2%
Cc1cnc(Nc2cccc(CN3CCOCC3)c2)nc1Nc1cccc(S(=O)(=O)NC(C)(C)C)c1 | i
COc1cccc(C(=O)N2CCCN(CCn3nc4n(c3=O)CCCC4)CC2)c1 | i
Cc1nnc2n(-c3cccc(F)c3)c(=O)c3ccc(C(=O)NCc4ccc5c(c4)OCO5)cc3n12 | i
COc1ccc(-c2[nH]ncc2CN2CC[C@H]3CC[C@@H](C2)N3)cc1 | + | MTase-Glo counter=-2%
CC(=O)NC1CCN(C(=O)c2coc(COc3cccc(C(F)(F)F)c3)n2)C1 (stereo not drawn) | i
Cc1cnc(CCNC(=O)c2cccs2)n1C1CCC1 | + | MTase-Glo counter=3%
CC1CCCC(NC(=O)C2(C)Cn3c(cc4sccc43)C(=O)N2Cc2cccs2)C1C (stereo not drawn) | i
CN1CCC(C(=O)NCc2c[nH]c3ncccc23)CC1 | i
SMILES | Methyltransferases | others
C=C1C(=O)OC2C3=C(C)C(=O)CC3C(C)CC(O)C12 (stereo not drawn) | i
O=C(CC1CCCC1)N1CCC(c2noc(-c3cnccn3)n2)C1 (stereo not drawn) | i
COc1ccccc1CNS(=O)(=O)c1cc2c(cc1Cl)n(C)c(=O)n2C | i
COCC(=O)N(C1CCOCC1)C1CCN(C(=O)c2cccnc2C)CC1 | i
Cc1ccc(CN2C(=O)c3cc(-c4ccco4)nn3CC2(C)C(=O)NC2CCC(C)CC2)cc1 (stereo not drawn) | i
CC(=O)Nc1cccc(-c2n[nH]c3c2CC(=O)N(CCOc2ccccc2)C3)c1 | i
COc1cccc(NC(=O)CSc2nnc3n(CC(C)C)c(=O)c4cc(F)ccc4n23)c1 | i
O=C1CN(Cc2cccc(Cl)c2)S(=O)(=O)c2ccccc2N1Cc1ccc(Cl)cc1 | i
